We go through ten compounds from PubChem BioAssay (Tox21).

Test [1] can be described thus: qHTS assay to identify small molecule agonists of the estrogen receptor beta (ER-beta) signaling pathway - cell viability counter screen (AID 1259380). Note: nearly all actives have a fitted effect of over 30% in size. Note: potency is the fitted concentration of half-maximal effect. The method in brief:
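Cytotoxicity is measured in parallel with the reporter screen: after 16 hr compound exposure at 37C and a 2 hr LiveBLAzer step, CellTiter-Glo is added to the same ER-beta-UAS-bla HEK293T wells and luminescence read after 30 min.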

Test [2] in a line: qHTS assay to identify small molecule antagonists of the estrogen receptor beta (ER-beta) signaling pathway - cell viability counter screen (AID 1259382). Note: nearly all actives have a fitted effect of over 55% in size. Note: potency is the fitted concentration of half-maximal effect. A digest of the protocol: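 Cytotoxicity counter screen multiplexed with the beta-lactamase antagonist assay: GripTite HEK293T ER-beta-bla cells were treated 16 hr with test chemicals in the presence of 1nM 17-beta-estradiol, and viability was measured by CellTiter-Glo.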

A short description of test [3]: qHTS assay to identify small molecule agonists or antagonists of the thyroid stimulating hormone receptor (TSHR) signaling pathway - wild type cell line counter screen (AID 1259384; calls by dose curve). A digest of the protocol: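 Wild-type HEK293 cells were plated 18 h at 37 C/5% CO2, pin-dosed with compound plus Ro20-1724 medium, held 30 min at room temperature, then given cAMP-d2 and anti-cAMP-cryptate; fluorescence was read after 1 h. Fifteen concentrations, triplicate.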
A general note: In qHTS, concentration-response curves come from the screen itself.

The target in test [4] is Thyrotropin receptor (Homo sapiens) (UniProt P16473). Nature of the test: qHTS assay to identify small molecule antagonists of the thyroid stimulating hormone receptor (TSHR) signaling pathway (AID 1259385; calls by dose curve; note: nearly all actives have a fitted effect of over 20% in size; note: potency is the fitted concentration of half-maximal effect). A digest of the protocol: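 TSHR-HEK293 cells were plated and held 18 h at 37C/5% CO2, then given compound plus Ro20-1724 and stimulated with TSH at 1.5 ng/mL final. After 30 min at room temperature, cAMP was detected with cAMP-d2/anti-cAMP-cryptate (1 h) by fluorescence.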

A short description of test [5]: qHTS assay to identify small molecule antagonists of the progesterone receptor (PR) signaling pathway - cell viability counter screen (AID 1346798). Note: nearly all actives have a fitted effect of over 50% in size. Note: potency is the fitted concentration of half-maximal effect. The method in brief: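 Counter screen for cytotoxicity: viability of PR-UAS-bla HEK293T cells was measured with CellTiter-Glo luminescence following 16 hr compound exposure in the presence of R5020.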
Test [6] can be described thus: qHTS assay to identify small molecule antagonists of the TGF-beta/Smad signaling pathway - cell viability counter screen (AID 1346824). Note: nearly all actives have a fitted effect of over 50% in size. The method in brief: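 SBE-bla HEK 293T cells were plated overnight at 37 C, then given compounds in DMSO plus TGF-beta1 (added as 0.25 ng/mL solution) for 5 hr. After the bla read, CellTiter-Glo was added to the same wells and luminescence read after 30 min at room temperature.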

Test [7] can be described thus: qHTS assay to identify small molecule agonists of the TGF-beta/Smad signaling pathway - cell viability counter screen (AID 1346829). Note: nearly all actives have a fitted effect of over 45% in size. Note: potency is the fitted concentration of half-maximal effect. The method in brief:
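Cytotoxicity counter screen: CellTiter-Glo luminescence (30 min, room temperature) measured in the SBE-bla HEK 293T reporter wells after 5 hr compound treatment at 37 C and the 2 hr substrate step.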

A short description of test [8]: qHTS assay to identify small molecule agonists of the TGF-beta/Smad signaling pathway (AID 1346859; active = well fitted activation curve with a large enough effect in the signal ratio in the repeat runs, not every such curve was filed as active; the % refers to the signal ratio; note: series mostly up to about 77 µM). The method in brief:
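Reporter line: HEK 293T with stably integrated SBE-controlled beta-lactamase. Compound exposure lasts 5 hr at 37 C and 5% CO2; substrate loading follows for 2 hr at room temperature, with emission read at 460 and 530 nm.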

Test [9] in a line: Human pregnane X receptor (PXR) small molecule agonists, qHTS cell viability counter screen (AID 1346977). Note: nearly all actives have a fitted effect of over 50% in size. Note: potency is the fitted concentration of half-maximal effect. A digest of the protocol: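 Cytotoxicity counter screen run in the same wells as the PXR luciferase assay, using PXR-Luc HepG2 cells in charcoal-stripped serum medium. Viability: CellTiter-Fluor fluorescence after 24hr compound treatment.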
Test [10] is described as follows: Caspase-3/7 induction in HepG2 cells by small molecules, qHTS assay (AID 1346978). Note: nearly all actives have a fitted effect of over 15% in size. A digest of the protocol:
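Wild-type HepG2 cells (2,000/well) were settled 5 h at 37 C, 5% CO2, then exposed to compounds in DMSO for 17 h. Caspase-3/7 activity was read by luminescence 30 min after adding Caspase-Glo 3/7 reagent at room temperature.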

Test [11] is described as follows: Caspase-3/7 induction in CHO-K1 cells by small molecules, qHTS cell viability counter screen (AID 1346979). Note: potency is the fitted concentration of half-maximal effect; nearly all actives have a fitted effect of over 35% in size. A digest of the protocol: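 Cytotoxicity counter screen run in parallel with the caspase-3/7 assay: CHO-K1 cells, 16hr compound treatment at 37C, then CellTiter-Fluor for 1hr before fluorescence reading.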
The target of test [12] is Androgen receptor (Homo sapiens) (UniProt P10275). Nature of the test: qHTS assay to identify small molecule agonists of the androgen receptor (AR) signaling pathway in the presence of an antagonist (AID 1259381; calls by dose curve; note: nearly all actives have a fitted effect of over 15% in size). The method in brief: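 Agonist-mode confirmation screen: human MDA-kb2 cells stably expressing luciferase under an MMTV promoter bearing AR and GR response elements, co-treated with 3.0uM nilutamide (final). Luminescence measured after 16hr compound incubation.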

A short description of test [13]: qHTS assay to identify small molecule agonists of the estrogen receptor alpha (ER-alpha) signaling pathway in the presence of an antagonist - cell viability counter screen (AID 1259386).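 Note: series mostly up to about 92 µM; cells exposed to compounds for 22 h at 37 °C before the viability read; nearly all actives have a fitted effect of over 30% in size.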 The method in brief:
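Cytotoxicity was measured in parallel with the ERE-luciferase agonist screen, in the same wells. The cells were VM7Luc4E2, which endogenously express ER-alpha, and treatment was with compounds plus 10.0nM ICI-182,780 for 22hr.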

The target of test [14] is Progesterone receptor (Homo sapiens) (UniProt P06401). In words: qHTS assay to identify small molecule agonists of the progesterone receptor (PR) signaling pathway (AID 1346784; calls by dose curve; note: nearly all actives have a fitted effect of over 30% in size). The method in brief:
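Cells (PR-UAS-bla HEK 293T, GripTite) were plated in assay medium containing 2% charcoal-stripped FBS and incubated 6 hr. Test compounds in DMSO were added for 16 hr at 37C. FRET substrate was then loaded for 2 hr at room temperature before fluorescence reading.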

The target is the same in test [15]. Nature of the test: qHTS assay to identify small molecule antagonists of the progesterone receptor (PR) signaling pathway (AID 1346795; active = well fitted inhibition curve with a large enough effect in the signal ratio in the repeat runs, not every such curve was filed as active; the % refers to the signal ratio; note: potency is the fitted concentration of half-maximal effect). A digest of the protocol: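 Antagonist mode: compounds tested against 1 nM (final) promegestone stimulation in HEK293T cells expressing PR-UAS-bla reporter, 16 hr at 37C, 5% CO2; beta-lactamase activity detected via B/G FRET substrate after 2 hr at room temperature.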

The target in test [16] is Thyrotropin-releasing hormone receptor (Homo sapiens) (UniProt P34981). In words: qHTS assay to identify small molecule antagonists of the thyrotropin-releasing hormone receptor (TRHR) signaling pathway (AID 1346877; active = well fitted inhibition curve with a large enough effect in the repeat runs, not every such curve was filed as active; note: series mostly up to about 51 µM). A digest of the protocol:
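Antagonism is measured as suppression of the calcium response to 1 nM TRH in TRHR-HEK293 cells that have been dye-loaded for 2 h at 37 °C after overnight plating. Each compound is tested at 15 concentrations in triplicate.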

The target is the same in test [17]. In words: qHTS assay to identify small molecule agonists of the thyrotropin-releasing hormone receptor (TRHR) signaling pathway (AID 1346891; calls by dose curve;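 note: HEK293 cells expressing TRHR with calcium dye readout; series mostly up to about 58 µM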). A digest of the protocol: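 Cells: TRHR-Hek293, seeded and incubated 18 h. Dye loading: 2 h at 37 °C. Compound added from DMSO stock by pin tool. Read-out: kinetic calcium fluorescence over 3 min.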
Test [18] has as its target Estrogen receptor (Homo sapiens) (UniProt P03372). Nature of the test: qHTS assay to identify small molecule agonists of the estrogen receptor alpha (ER-alpha) signaling pathway in the presence of an antagonist (AID 1259383; calls by dose curve; note: top concentration of the series differs between compounds; nearly all actives have a fitted effect of over 15% in size). A digest of the protocol:
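Agonist-mode confirmation in the presence of the ER antagonist ICI-182,780 at 10.0nM final. Breast-derived VM7Luc4E2 reporter cells were exposed to compounds for 22hr, and ERE-driven luciferase was quantified by luminescence.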

The nature of test [19]: qHTS assay to identify small molecule agonists of the progesterone receptor (PR) signaling pathway - cell viability counter screen (AID 1346799; calls by dose curve; note: nearly all actives have a fitted effect of over 45% in size). A digest of the protocol: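 Cells (PR-UAS-bla HEK293T) are plated at 3,000/well in 2% charcoal-stripped FBS medium, rested 6 hr, dosed and incubated 16 hr at 37C. CellTiter-Glo is then added and luminescence measured after 30 min at room temperature.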

Test [20] in a line: qHTS assay to identify small molecule agonists of the androgen receptor (AR) signaling pathway in the presence of an antagonist - cell viability counter screen (AID 1259379).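 Note: MDA-kb2 human breast cancer cells carrying an MMTV luciferase reporter; series mostly up to about 92 µM; nearly all actives have a fitted effect of over 25% in size.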 The method in brief: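 Cytotoxicity is assessed by CellTiter-Fluor in MDA-kb2 cells carrying an MMTV-driven luciferase reporter. Cells receive 3.0uM nilutamide plus compounds at 15 concentrations and incubate 16 hr at 37C without CO2 before fluorescence reading.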

SMILES strings stand for the structures. Unmarked numbers belong to inactive results. Inconclusive results are not listed. Active and inactive are the calls of the source. Unless noted, calls come from the whole dose curve; as a rule, active = well fitted curve in the direction sought with a large enough effect in the repeat runs; inconclusive = weak or mixed curves; inactive = no such curve, though single readings can be large; an effect the other way counts as inactive or inconclusive.

Chain of Progesterone receptor (Homo sapiens) (P06401 whole entry, looked up): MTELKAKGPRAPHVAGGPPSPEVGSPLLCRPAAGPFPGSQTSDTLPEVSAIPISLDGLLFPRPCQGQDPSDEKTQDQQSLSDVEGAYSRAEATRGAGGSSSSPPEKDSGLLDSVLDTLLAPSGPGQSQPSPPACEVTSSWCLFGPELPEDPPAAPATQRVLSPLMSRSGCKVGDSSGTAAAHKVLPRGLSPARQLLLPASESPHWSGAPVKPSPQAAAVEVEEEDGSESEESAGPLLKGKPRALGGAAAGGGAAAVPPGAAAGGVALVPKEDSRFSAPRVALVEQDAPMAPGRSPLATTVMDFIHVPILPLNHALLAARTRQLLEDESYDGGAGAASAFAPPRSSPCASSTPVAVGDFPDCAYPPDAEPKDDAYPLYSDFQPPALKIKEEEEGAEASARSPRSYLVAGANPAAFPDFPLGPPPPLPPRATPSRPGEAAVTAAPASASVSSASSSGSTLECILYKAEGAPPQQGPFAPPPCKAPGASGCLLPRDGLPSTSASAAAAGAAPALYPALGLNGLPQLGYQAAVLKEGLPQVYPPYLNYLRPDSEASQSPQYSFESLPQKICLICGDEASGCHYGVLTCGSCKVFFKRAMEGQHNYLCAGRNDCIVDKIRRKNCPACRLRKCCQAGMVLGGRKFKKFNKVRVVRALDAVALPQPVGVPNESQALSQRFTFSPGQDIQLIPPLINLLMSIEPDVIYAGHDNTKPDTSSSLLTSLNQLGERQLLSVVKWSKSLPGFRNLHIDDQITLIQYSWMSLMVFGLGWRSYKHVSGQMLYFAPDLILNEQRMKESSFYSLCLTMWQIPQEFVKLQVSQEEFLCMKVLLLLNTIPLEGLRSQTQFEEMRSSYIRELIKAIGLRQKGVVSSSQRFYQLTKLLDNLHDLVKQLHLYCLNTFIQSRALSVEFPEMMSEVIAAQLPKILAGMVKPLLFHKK
Chain of Thyrotropin receptor (Homo sapiens) (P16473 whole entry, looked up): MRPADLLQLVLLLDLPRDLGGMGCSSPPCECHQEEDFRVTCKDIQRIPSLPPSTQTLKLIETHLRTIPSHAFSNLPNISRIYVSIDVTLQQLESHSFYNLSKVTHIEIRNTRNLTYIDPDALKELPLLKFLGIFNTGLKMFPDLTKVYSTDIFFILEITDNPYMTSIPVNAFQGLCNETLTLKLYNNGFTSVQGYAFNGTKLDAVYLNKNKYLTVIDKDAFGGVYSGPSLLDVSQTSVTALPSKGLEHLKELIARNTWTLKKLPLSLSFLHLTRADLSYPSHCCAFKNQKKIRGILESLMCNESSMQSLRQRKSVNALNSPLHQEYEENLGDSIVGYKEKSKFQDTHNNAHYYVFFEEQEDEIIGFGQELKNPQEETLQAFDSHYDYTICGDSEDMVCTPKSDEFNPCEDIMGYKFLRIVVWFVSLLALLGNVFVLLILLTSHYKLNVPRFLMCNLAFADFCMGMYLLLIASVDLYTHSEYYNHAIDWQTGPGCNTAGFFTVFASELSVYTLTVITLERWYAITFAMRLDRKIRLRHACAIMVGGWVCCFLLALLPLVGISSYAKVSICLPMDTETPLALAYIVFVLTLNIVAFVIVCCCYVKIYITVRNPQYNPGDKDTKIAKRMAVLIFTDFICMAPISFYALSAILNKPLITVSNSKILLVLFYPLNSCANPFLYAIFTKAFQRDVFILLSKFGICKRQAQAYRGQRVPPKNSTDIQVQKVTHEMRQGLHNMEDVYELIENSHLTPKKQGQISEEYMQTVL
Chain of Estrogen receptor (Homo sapiens) (P03372 whole entry, looked up): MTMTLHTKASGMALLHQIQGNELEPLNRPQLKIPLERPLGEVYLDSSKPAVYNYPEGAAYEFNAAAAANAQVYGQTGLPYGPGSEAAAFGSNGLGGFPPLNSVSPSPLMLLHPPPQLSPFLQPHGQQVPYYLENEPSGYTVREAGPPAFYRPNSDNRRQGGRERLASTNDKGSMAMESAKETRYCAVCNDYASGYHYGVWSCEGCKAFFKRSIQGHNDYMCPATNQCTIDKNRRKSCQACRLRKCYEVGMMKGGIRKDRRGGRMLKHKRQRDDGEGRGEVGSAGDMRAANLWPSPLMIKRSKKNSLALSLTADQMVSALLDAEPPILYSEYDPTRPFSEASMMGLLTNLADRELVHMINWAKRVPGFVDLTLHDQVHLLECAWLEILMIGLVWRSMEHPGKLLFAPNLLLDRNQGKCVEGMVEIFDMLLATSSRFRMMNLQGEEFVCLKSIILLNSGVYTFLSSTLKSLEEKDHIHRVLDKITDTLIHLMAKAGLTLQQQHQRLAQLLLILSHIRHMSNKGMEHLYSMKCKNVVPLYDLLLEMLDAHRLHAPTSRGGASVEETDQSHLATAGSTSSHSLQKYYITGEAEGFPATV
Chain of Thyrotropin-releasing hormone receptor (Homo sapiens) (P34981 whole entry, looked up): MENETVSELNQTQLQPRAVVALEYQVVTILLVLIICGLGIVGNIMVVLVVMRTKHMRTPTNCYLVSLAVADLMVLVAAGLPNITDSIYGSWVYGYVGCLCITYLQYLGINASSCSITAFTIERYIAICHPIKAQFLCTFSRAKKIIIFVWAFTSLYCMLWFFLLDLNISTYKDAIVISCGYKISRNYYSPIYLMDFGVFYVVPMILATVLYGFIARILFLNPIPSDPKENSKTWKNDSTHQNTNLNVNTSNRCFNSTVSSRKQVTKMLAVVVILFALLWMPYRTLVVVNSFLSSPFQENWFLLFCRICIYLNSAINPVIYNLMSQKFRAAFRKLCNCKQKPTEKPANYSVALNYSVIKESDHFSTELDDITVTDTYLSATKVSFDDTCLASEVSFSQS
Chain of Androgen receptor (Homo sapiens) (P10275 whole entry, looked up): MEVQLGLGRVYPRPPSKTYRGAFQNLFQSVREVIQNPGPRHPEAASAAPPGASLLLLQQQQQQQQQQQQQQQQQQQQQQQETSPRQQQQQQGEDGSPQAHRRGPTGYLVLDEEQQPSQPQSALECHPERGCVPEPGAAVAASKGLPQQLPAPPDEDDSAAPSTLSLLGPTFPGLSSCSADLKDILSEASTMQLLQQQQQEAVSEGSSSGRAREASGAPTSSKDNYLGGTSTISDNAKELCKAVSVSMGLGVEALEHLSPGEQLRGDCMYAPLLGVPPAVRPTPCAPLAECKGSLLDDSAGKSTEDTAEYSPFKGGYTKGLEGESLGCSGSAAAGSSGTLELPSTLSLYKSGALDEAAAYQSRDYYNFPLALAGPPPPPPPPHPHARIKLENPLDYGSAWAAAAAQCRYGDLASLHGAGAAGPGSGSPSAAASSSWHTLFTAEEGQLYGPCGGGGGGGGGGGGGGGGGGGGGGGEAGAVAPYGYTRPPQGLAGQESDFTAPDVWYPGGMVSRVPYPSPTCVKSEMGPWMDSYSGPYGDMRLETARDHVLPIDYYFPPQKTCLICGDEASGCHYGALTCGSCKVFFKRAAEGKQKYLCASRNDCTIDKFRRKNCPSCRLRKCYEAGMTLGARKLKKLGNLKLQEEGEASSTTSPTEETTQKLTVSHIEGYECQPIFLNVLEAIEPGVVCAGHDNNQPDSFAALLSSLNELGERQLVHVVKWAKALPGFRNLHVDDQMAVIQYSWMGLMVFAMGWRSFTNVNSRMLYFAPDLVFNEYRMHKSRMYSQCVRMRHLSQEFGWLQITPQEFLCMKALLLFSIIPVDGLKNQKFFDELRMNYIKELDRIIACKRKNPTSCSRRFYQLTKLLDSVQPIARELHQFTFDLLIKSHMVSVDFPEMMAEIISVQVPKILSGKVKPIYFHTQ

With `CN1CCN(CCCN2c3ccccc3Sc3ccc(C(F)(F)F)cc32)CC1`, the Potency in test [1] is 15 µM (active); in test [2], 21.1 µM (active); in [4], 26.6 µM (active); in [5], 26.6 µM (active); in test [9], 23.7 µM (active); in test [11] it was 33.5 µM (active). The Potency result in [3], in test [6], in test [7] and in [10] was “inactive” in each case. Moreover, the call in test [8] was inactive.

In the case of `CS(=O)(=O)c1ccc([C@@H](CC2CCCC2)C(=O)Nc2cnccn2)cc1Cl`, in [10], the Potency result was “inactive”. Moreover, in test [11], the Potency is 61.1 µM (active).

On to `CC/C=C\C/C=C\C/C=C\CCCCCCCC(=O)OC`, for which the Potency is 48.6 µM (active) in test [1] and 61.1 µM (active) in [11]. Besides, the Potency result in test [12], in test [2], in test [3], in test [4], in test [13] and in test [15] was “inactive” in each case. Moreover, the Potency entry in test [5], in test [6], in [16] and in test [17] was “inactive” each time. For the same compound, the compound was classed as inactive in [14] and in test [8].

On to `c1ccc2c(c1)-c1ccc3ccc4cccc5cc-2c1c3c45`, for which the Potency entry in test [1], in test [12], in test [2], in test [18], in test [3] and in test [5] was “inactive” in each case. The Potency result in test [6], in [7], in [16], in test [17], in [9] and in test [10] was “inactive” each time.

As to `O=C1OC(O)C(C(Cl)Cl)=C1Cl` (stereo not given), the Potency was 19.9 µM (active) in test [1] and 17.8 µM (active) in test [11]. The Potency entry in test [2], in test [3], in test [4], in [13], in test [19] and in test [6] was “inactive” throughout. For the same compound, the Potency result in [7], in [16], in test [17] and in test [10] was “inactive” in each case. Further, the result in test [8] was inactive.

Take `NCc1cccc(C2CCN(C(=O)c3ccc(C#Cc4ccccc4F)o3)CC2)c1`: the Potency result in [12], in [18], in test [16] and in test [17] was “inactive” throughout. In addition, the Potency in [2] is 61.1 µM (active); in [15] it was 68.6 µM (active); in test [5], 48.6 µM (active). The result in test [8] was inactive.

Take `CCCCCCCCCCCCN1CCCC1=O`: the Potency in [1] is 48.6 µM (active); in test [2], 54.5 µM (active); in [11], 61.1 µM (active). The Potency result in [18], in [3], in test [13], in test [6], in test [7] and in test [16] was “inactive” each time. Besides, the Potency result in test [17] was “inactive”. In addition, the call in [14] and in [8] was inactive.

As for `C=C1C(CCl)(CCl)C2(Cl)C(Cl)C(Cl)C1(Cl)C2(Cl)Cl` (stereo not given), the Potency in test [1] is 48 µM (active); in test [5] it was 67.8 µM (active); in [7], 54.3 µM (active); in [11], 53.8 µM (active). Besides, the Potency entry in test [12], in test [3], in test [4], in [6], in test [16] and in [17] was “inactive” in each case. In [8], the outcome was inactive.

Take `CC(C)=NNC(N)=S`: the Potency entry in [20], in test [18], in test [13], in test [6], in test [7] and in test [16] was “inactive” in each case. Moreover, the Potency entry in test [17], in test [9] and in test [10] was “inactive” throughout. Moreover, the Potency in test [5] is 21.7 µM (active). The compound was called inactive in test [8].

On to `COc1cccc(-c2ccc(/C=C\CN3CCCCCC3)cc2Cl)c1`, for which the Potency entry in test [18], in [3], in test [13], in test [5], in test [6] and in [7] was “inactive” throughout. Besides, the Potency result in test [16] and in [17] was “inactive” throughout. Besides, the result in test [14] and in [8] was inactive. For the same compound, the Potency in [9] was 48.3 µM (active).
